In the supplement of paper PMC6555819:

Columns and labels:
Experiment in all cases: PBM binding z-score (relative to random genomic background probes); higher = stronger binding; sequences stand for … in GC…GCGATTGACAGCGTAGAATGAAGG
[1] = system: PPARg:RXRa DBDmut IVT, anti-RXR (DBD mutation: RXRa K156A/R161A, NR concentration 270 nM, RXRa partner concentration 90 nM)
Procedure, shortened: (§1)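 Random background probes are the reference for binding z-scores. These scores derive from regression-normalized fluorescence on custom Agilent 4×180K protein-binding microarrays incubated 1 h with ligand-free nuclear receptor dimers. Binding was detected with antibodies against each partner (one per run).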

[2] = system: PPARg:RXRa IVT, anti-PPARg (NR concentration 270 nM, RXRa partner concentration 90 nM)
Procedure, shortened: as §1

[3] = system: PPARg DBDmut:RXRa IVT, anti-PPARg (DBD mutation: PPARg1 K132A/R137A, NR concentration 270 nM, RXRa partner concentration 90 nM)
Procedure, shortened: as §1

[4] = system: PPARg DBDmut IVT, anti-PPARg (DBD mutation: PPARg1 K132A/R137A, NR concentration 270 nM)
Procedure, shortened: as §1

[5] = system: PPARg homodimer (NR concentration 180 nM)
Procedure, shortened: as §1

[6] = system: PXR:RXRa (NR concentration 270 nM, RXRa partner concentration 90 nM)
Procedure, shortened: as §1

[7] = system: PXR homodimer (NR concentration 270 nM)
Procedure, shortened: as §1

[8] = system: RARa:RXR (NR concentration 270 nM, RXRa partner concentration 90 nM)
Procedure, shortened: as §1

[9] = system: RARa homodimer (NR concentration 270 nM)
Procedure, shortened: as §1

[10] = system: RARb:RXRa (NR concentration 270 nM, RXRa partner concentration 90 nM)
Procedure, shortened: as §1

Sequence | PBM binding z-score [1] | PBM binding z-score [2] | PBM binding z-score [3] | PBM binding z-score [4] | PBM binding z-score [5] | PBM binding z-score [6] | PBM binding z-score [7] | PBM binding z-score [8] | PBM binding z-score [9] | PBM binding z-score [10]
ATCCCTAGGTAACCAAGTTCAGTGAATGCCGAAC | -0.197 | 0.606 | -0.0937 | 0.0123 | 0.495 | 2.03 | 1.88 | 0.847 | 0.816 | 1.25
AATACAGGGTCATCGTAGGCCTGAGTACGCACAG | 2.91 | 4.07 | 1.77 | 1.33 | 2.11 | 4.23 | 0.334 | 4.79 | 0.501 | 4.43
CGAACTAGGTCATCCAGGAGAGTGAATACATTGA | 7.67 | 8.61 | 1.76 | 0.981 | 2.19 | 1.34 | 0.448 | 2.31 | 0.76 | 3.78
ACAGACAGGTGATGAAGGTAAATCAGGCTATCAT | -0.0404 | 0.544 | 0.329 | 0.144 | 0.185 | -0.214 | -0.0702 | 0.248 | 0.26 | 0.21
TCTTGTAGATCATAGGTTAAGAAAGCCGAAGCCT | 1.8 | 1.96 | 0.499 | 1.11 | 0.856 | 0.84 | -0.184 | 1.37 | 0.366 | 0.882
CCTAGCAGGCCAGCGTCACTCAAGCATTTCGCTT | 0.696 | -0.171 | -1.15 | -1.61 | -0.299 | -0.806 | -0.554 | -0.721 | -0.187 | -0.122
TCGAGTAGGTTAGTCGGGGCATTCAGCCAACATA | 2.04 | 1.69 | -0.526 | -0.18 | -0.242 | -0.0448 | -0.488 | 0.00411 | -0.698 | 0.351
GGAACGAGGGTATTCGAGTTGATAGCATGGCGAT | 0.383 | 0.201 | -0.0387 | -0.595 | -0.648 | 1.19 | -0.17 | 0.11 | -0.18 | -0.145
TAGCCTAGGTTATTGGGCCAGTATAGTACGCATC | 2.14 | 2.87 | -0.637 | 0.0704 | -0.257 | 0.000197 | -0.646 | 0.299 | -1.1 | 0.689
TCTGCTAGATCAACGATGGTCAGCTAATCTGCTA | 0.608 | -0.401 | -0.179 | -0.566 | -1.56 | -0.434 | -1.18 | -0.57 | -1.3 | -0.346
ACTAGTCGGTCAGCTGAGGTCACACACAATTCGG | 3.9 | 3.98 | 0.395 | 0.525 | 3.35 | 5.95 | 2.63 | 4.69 | 2.2 | 4.16
GTACCAAGGTGATTAGGTCGTTGATGAGTAGGCG | 1.26 | 1.63 | 0.301 | -0.28 | 1.06 | 0.265 | 0.198 | 0.753 | 0.341 | 1.1
CCTACTGGGCCATAAAGGTCATTGATGCCGATAA | 3.2 | 4.78 | -0.0892 | 0.0735 | 1.94 | 4.87 | 2.7 | 4.9 | 0.376 | 3.89
CCTACTGGGCCACGATAGGTCATTGATTCAGTGA | 5.57 | 5.44 | 0.89 | -0.512 | 1.33 | 1.49 | 0.172 | 2.14 | 0.152 | 2.06
CGTCCAAGGTCAAGGTCAGTGAGAGAGACTCGAA | 3.51 | 4.84 | 1.23 | 2.41 | 3.47 | 4.79 | 1.08 | 5.05 | 1.59 | 5.69
GTACCAAGGTCAATAGGTCGTTGATGAGTAGGCG | 2.92 | 4.42 | -0.00557 | 0.159 | 2.8 | 4.09 | 0.916 | 4.91 | 0.768 | 5.2
CGAACTAGGTCATCCAGGACAGTGAGTACATTGA | 8.47 | 8.31 | 2.59 | 1.36 | 2.5 | 2.8 | 8.11 | 2.46 | 0.186 | 3.92
GTACCAAGGTGAATAGGTCGTTTATGAGTAGGCG | 1.82 | 2.43 | 0.986 | 0.34 | 1.17 | 1 | 0.0793 | 1.92 | 0.555 | 2.01
ACTATTAGTTGCCTTAGGGCAACCGATACGACGC | -0.0728 | 0.674 | 0.726 | 0.896 | 0.221 | 0.335 | -0.148 | 0.576 | 0.282 | 0.771
